From PubChem BioAssay
Only some compounds are listed: those with a hit (about 13% of all), similar ones and a draw of the others.
A350 fluor: compounds fluorescent in Alexa 350 spectral region; Compound autofluorescence, 340/450 nm, Alexa 350 dye-equivalents; active compounds read high; 11% of 59,000 active; max dye-equivalent concentration, M; AID 590; in the data active means max dye-equivalent concentration above about 10 nM; inconclusive means mostly about 1.1 nM to 9.6 nM
HSD17B inh: blocks hydroxysteroid 17-beta dehydrogenase activity; Q99714; recombinant HSD17B10, NADH fluorescence kinetic; Potency, µM (doses to about 57.1 µM), for the others: at the top dose activity change, negative = inhibition, usual class: inhibitors; 7.6% of 75,000 active;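 further: the protocol describes HADH2 (HSD17B10) and not the HSD17B4 of the title; potency means the concentration at half of the fitted maximal effect; on the % scale 0 is the no-effect control and ±100 the full control effect; nearly all actives have a fitted effect of over 70% in size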
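Activity followed as NADH fluorescence increase (ex 360, em 450 nm) every 30 seconds for 4 min, using final 90 uM beta-hydroxybutyryl CoA and 1 mM NAD+. Recombinant His-tagged enzyme, 20 nM, pH 9.0 Tris buffer, 15 min compound preincubation.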
GBA activity: human lysosomal glucosylceramidase modulation. P04062. purified enzyme, resorufin glucoside fluorescence (screen aimed at inhibitors), 20 min. Potency, µM. 1.1% of 48,000 active; in the data active means potency below about 15 µM; inconclusive means mostly about 16 µM to 33 µM;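 further: potency means the concentration at half of the fitted maximal effect; the screen sought inhibitors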
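Normal human glucocerebrosidase (0.2 nM final) was assayed with resorufin β-D-glucopyranoside (30 uM final) in 50mM citric acid/KH2PO4, 10mM sodium taurocholate, 0.01% tween-20, pH 5.9. Compounds were titrated; fluorescence (Ex 548, Em 600) read after 20 min at RT.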
AID923: qHTS Assay for Allosteric/Competitive Inhibitors of Caspase-1: Spectroscopic Profiling in AFC Spectral Region; compound fluorescence, AFC spectral region (405/520 nm); 1.1% of 75,000 active; Potency, µM (doses to about 57.5 µM), for the others: at the top dose fluorescence increase, usual class: activators; AID 923, 2007; further: potency means the concentration at half of the fitted maximal effect; 0% is about no effect
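Titrations up to 57 uM read every 20 sec for 3 min (405/520 nm) with 50 nM caspase 1 and 5 uM Ac-WEHD-AFC, pH 7.5 HEPES buffer. Fluorescence-vs-time intercept gave baseline, scaled against on-plate AFC standard.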
4MU fluor: compound fluoresces in the 4-MU spectral region; max dye-equivalent concentration, M; 11% of 59,000 active; compound autofluorescence, 340/450 nm, 4-MU equivalents; active compounds read high; in the data active means max dye-equivalent concentration above about 10 nM; inconclusive means mostly about 1.1 nM to 9.6 nM
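Compounds in 100 mM Tris, pH 8.0, incubated 15 min at room temperature, then fluorescence read at 340 nm excitation/450 nm emission. Signal converted to 4-MU dye-equivalent concentration using an on-plate six-point 4-MU standard curve.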
HADH2 inhib: HADH2 (human) dehydrogenase inhibition; Q99714; recombinant HADH2, NADH fluorescence, beta-hydroxybutyryl-CoA; Potency, µM (doses to about 57.1 µM), for the others: top-dose activity change, negative = inhibition, usual class: inhibitors; 3.4% of 73,000 active; further: potency means the concentration at half of the fitted maximal effect; on the % scale 0 is the no-effect control and ±100 the full control effect; nearly all actives have a fitted effect of over 60% in size
Target sequence (Q99714 whole entry, looked up, one chain of several): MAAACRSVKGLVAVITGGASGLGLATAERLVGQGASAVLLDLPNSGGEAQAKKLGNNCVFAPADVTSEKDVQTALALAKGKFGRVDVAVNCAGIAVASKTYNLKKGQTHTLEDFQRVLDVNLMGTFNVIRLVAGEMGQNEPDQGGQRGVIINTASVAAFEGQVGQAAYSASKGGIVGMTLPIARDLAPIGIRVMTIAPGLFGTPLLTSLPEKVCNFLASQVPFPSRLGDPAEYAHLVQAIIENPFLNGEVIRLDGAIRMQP
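His-tagged recombinant enzyme from E. coli, 20 nM, preincubated 15 min RT with compound; reaction started with 1 mM NAD+ and 90 uM beta-hydroxybutyryl-CoA in 100 mM Tris-HCl pH 9.0. NADH fluorescence (ex 360/em 450) read over 4 min; last-minus-first difference.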
Active calls of the source: *; [ ] = dose if it differs, or a comment. Unless noted, the call rests on the fitted dose curve; in most records, active means well fitted curve in the direction sought with a large enough effect; inconclusive means small, poorly fitted or top-dose-only effect, or another doubt; inactive means no such curve, though single readings can be large; an effect the other way counts as inactive or inconclusive.

O=C1CCC(=O)N1CCCCCc1nc(-c2ccccc2)no1 was read as A350 fluor inconclusive, HSD17B inh 2%, GBA activity >77, AID923 0%, 4MU fluor inactive and HADH2 inhib 0%.
COc1ccc(N(CC(=O)Nc2cccc(SC)c2)S(C)(=O)=O)cc1Cl was read as HSD17B inh -1%, AID923 0% and HADH2 inhib -2%.
Cc1ccc(C(=O)C2=C(O)C(=O)N(CCN3CCOCC3)C2c2ccccn2)o1 (stereo not given) was read as A350 fluor 1.2e-08M* and 4MU fluor 1e-08M*.
For CCCCN(C(=O)c1ccco1)c1nnc(-c2cc(OC)c(OC)c(OC)c2)s1 the results were A350 fluor 1.2e-07M*, HSD17B inh 16µM*, GBA activity >77, AID923 0%, 4MU fluor 1.7e-07M* and HADH2 inhib inconclusive.
For O=C(O)/C=C\c1c2ccc(=O)c(O)c-2oc2c(O)c(O)ccc12 the results were A350 fluor inactive, HSD17B inh 0.79µM*, AID923 -4%[11.5 µM], 4MU fluor inactive and HADH2 inhib 1µM*.
For CCOc1nc(-c2ccccc2)ccc1-c1noc(-c2ccc(OC)c(OC)c2)n1 the results were A350 fluor inconclusive, HSD17B inh inconclusive, GBA activity >77, AID923 0%, 4MU fluor inconclusive and HADH2 inhib 92%.
For CC1=CC(C)(C)Nc2cc(C)c(C)cc21 the results were A350 fluor 2.5e-08M*, HSD17B inh inconclusive, GBA activity >77, AID923 7%, 4MU fluor 2.7e-08M* and HADH2 inhib -21%.
Screening COc1ccc(-c2ccc(-c3nnc(-c4cc(OC)ccc4OC)o3)cc2)cc1 returned A350 fluor 8.2e-06M*, HSD17B inh 3.2µM*, GBA activity >77, AID923 -1%, 4MU fluor 4.5e-06M* and HADH2 inhib 7.9µM*.
For CCn1nnnc1SCC(=O)Nc1cccc(C)n1 the results were A350 fluor inactive, HSD17B inh -2%, GBA activity >77, AID923 1%, 4MU fluor inactive and HADH2 inhib -1%.
For CNc1nc(-c2ccc(N(C)C)cc2)nc2ccccc12 the results were A350 fluor inconclusive, HSD17B inh 20µM*, AID923 2%, 4MU fluor inactive and HADH2 inhib inconclusive.
`CN(C=O)CP(=O)(O)CCN1CCCC1=O` gave A350 fluor 1.4e-08M*, HSD17B inh 0%, GBA activity >77, AID923 0%, 4MU fluor 1.2e-08M* and HADH2 inhib 1%.
Screening CC1(CCc2ccccc2)NC(=O)N(Cc2nnc(-c3ccccc3Br)o2)C1=O (stereo not given) returned A350 fluor inactive, HSD17B inh -1%, AID923 0%, 4MU fluor inactive and HADH2 inhib -5%.
O=C(CN1CCOCC1)Nc1ccc(-c2nc3ccccc3[nH]2)cc1 was read as A350 fluor inactive, HSD17B inh 25µM*, AID923 0%, 4MU fluor inactive and HADH2 inhib -15%.
CC(=O)Nc1nonc1-c1nc2ccccc2n1CC1CC1 was read as A350 fluor inactive, HSD17B inh inconclusive, GBA activity >77, AID923 1%, 4MU fluor inactive and HADH2 inhib inconclusive.
For Cc1cc(NS(=O)(=O)c2ccc(-c3ccccc3)cc2)no1 the results were A350 fluor inactive, HSD17B inh -5%, GBA activity >77, AID923 1%, 4MU fluor inactive and HADH2 inhib -3%.
Screening O=S(=O)(/N=C(/Nc1cc(N2CCOCC2)ncn1)c1ccccc1)c1ccccc1 returned A350 fluor inconclusive, HSD17B inh 25µM*, GBA activity >77, AID923 -1%, 4MU fluor inactive and HADH2 inhib 1%.
Screening CS(=O)(=O)Nc1c(O)ccc2c1CCC[C@H]2C1=NCCN1 returned HSD17B inh -11%, AID923 -1% and HADH2 inhib 0%.
`O=C(Nc1ccc(-c2nc3ccccc3[nH]2)cc1)C1CCCO1` (stereo not given) gave A350 fluor inactive, HSD17B inh 13%, GBA activity inactive, AID923 -1%, 4MU fluor inactive and HADH2 inhib -22%.
`COc1ccc(S(=O)(=O)Cc2ccc(C(=O)NC3CCCC3)o2)cc1` gave HSD17B inh 4%, AID923 1% and HADH2 inhib 4%.
Screening C=CS(=O)(=O)c1ccc(Oc2ccc(S(=O)(=O)C=C)cc2)cc1 returned A350 fluor inactive, HSD17B inh -7%, GBA activity >77, AID923 0%, 4MU fluor inactive and HADH2 inhib 2µM*.
CCc1nc(C)c(-c2ccccc2)c(=O)[nH]1 was read as A350 fluor inactive, HSD17B inh 15%, GBA activity >77, AID923 -1%, 4MU fluor inactive and HADH2 inhib -4%.
`Cc1cc(-c2cccs2)n[nH]1` gave HSD17B inh 2%, AID923 0% and HADH2 inhib 2%.
For Oc1cc2c(c(Cl)c1O)CCNC[C@H]2c1ccccc1 the results were A350 fluor inactive, HSD17B inh 7.9µM*, 4MU fluor inactive and HADH2 inhib 0.04µM*.
`C=CCNC(=O)C(C#N)c1nc2ccccc2nc1N1CCCCCC1` (stereo not given) gave A350 fluor 3.6e-07M* and 4MU fluor 3e-07M*.
Screening CCN(CC)CCOC(=O)c1c(C)n(C)c2ccc(OC)cc12 returned A350 fluor inactive and 4MU fluor inactive.
`O=C(CSc1nnc(-c2ccccc2Cl)o1)N1CCCCC1` gave HSD17B inh 10%, AID923 4% and HADH2 inhib 5%.
For O=C(Nc1ccccc1)c1ccc(S(=O)(=O)NCC2CCCO2)cc1 (stereo not given) the results were A350 fluor inconclusive, HSD17B inh 8%, GBA activity >77, AID923 0%, 4MU fluor inactive and HADH2 inhib 18%.
For O=C1C=CC(=O)c2c(O)c(Cl)c(Cl)c(O)c21 the results were HSD17B inh 3.2µM* and AID923 -3%.
Screening Clc1ccc2nc(N3CCCCC3)sc2c1 returned A350 fluor inconclusive, HSD17B inh 1%, GBA activity >77, AID923 -1%, 4MU fluor inconclusive and HADH2 inhib -1%.
